High-throughput results deposited in PubChem by National Center for Advancing Translational Sciences (NCATS).
NIH3T3 tox: Cytotoxic Profiling in NIH 3T3 Cell Line of Diverse Libraries Using Quantitative High-Throughput Screening; NIH 3T3 viability, CellTiter-Glo ATP luminescence, 48-72 h; Potency, µM (series often up to 96.7 µM), inactives show at the highest dose activity change, negative = cytotoxicity, hits mostly inhibitors; 94,000 tested, 4.3% active; AID 1345082, 2018; further: nearly all actives have a fitted effect of over 55% in size
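Luminescent ATP readout (CellTiter-Glo, 10 min RT) after 48 or 72 hr compound exposure of NIH 3T3 cells seeded at 400 cells/well in 1536-well format; quantitative HTS.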
FLuc inh: Firefly luciferase inhibition profiling of diverse chemical library using quantitative high-throughput screening | AID 1347043, 2019 | Luciferin 4-monooxygenase (Photinus pyralis), P08659 | Potency, µM (series often up to 115 µM), usual class: inhibitors | purified P. pyralis luciferase, luminescence, biochemical | 76,000 tested, 2.5% active; further: nearly all actives have a fitted effect of over 65% in size
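Biochemical qHTS: compound (6-point titration) added to 10uM D-luciferin plus 10uM ATP in Tris acetate pH 7.5 buffer with Mg, Tween-20 and BSA, then purified enzyme at 10nM; light output imaged.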
NPR1 antag: Natriuretic polypeptide receptor (hNpr1) antagonism - Primary qHTS; Atrial natriuretic peptide receptor 1 (Homo sapiens), P16066; 76,000 tested, 1.6% active; HEK293 hNpr1 GloSensor cGMP, ANP-stimulated luminescence; Potency, µM (series often up to 46.3 µM), for the others: at the highest dose activity change, negative = inhibition, most hits filed as inhibitors; AID 1347048, 2019; calls by dose curve; further: nearly all actives have a fitted effect of over 60% in size
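Compound pre-incubated 30 min at room temperature on GloSensor-loaded HEK293 cells stably carrying hNpr1 and the pGS-40F cGMP biosensor. Stimulation uses hNppA at 0.1 nM final; luminescence is taken at baseline and 20 min post-agonist.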
GPT2 inhibitor: Primary qHTS assay for inhibitors of Glutamate pyruvate transaminase 2 (GPT2); Alanine aminotransferase 2 (Homo sapiens), Q8TD30; Recombinant GPT2, coupled pyruvate oxidase/HRP Amplex Red fluorescence; Potency, µM (highest dose often 57.7 µM), inactives show at the top dose activity change, negative = inhibition, usual class: inhibitors; 100,000 tested, 0.25% active; AID 1671188, 2021; further: nearly all actives have a fitted effect of over 60% in size
Target sequence (Q8TD30 whole entry, looked up): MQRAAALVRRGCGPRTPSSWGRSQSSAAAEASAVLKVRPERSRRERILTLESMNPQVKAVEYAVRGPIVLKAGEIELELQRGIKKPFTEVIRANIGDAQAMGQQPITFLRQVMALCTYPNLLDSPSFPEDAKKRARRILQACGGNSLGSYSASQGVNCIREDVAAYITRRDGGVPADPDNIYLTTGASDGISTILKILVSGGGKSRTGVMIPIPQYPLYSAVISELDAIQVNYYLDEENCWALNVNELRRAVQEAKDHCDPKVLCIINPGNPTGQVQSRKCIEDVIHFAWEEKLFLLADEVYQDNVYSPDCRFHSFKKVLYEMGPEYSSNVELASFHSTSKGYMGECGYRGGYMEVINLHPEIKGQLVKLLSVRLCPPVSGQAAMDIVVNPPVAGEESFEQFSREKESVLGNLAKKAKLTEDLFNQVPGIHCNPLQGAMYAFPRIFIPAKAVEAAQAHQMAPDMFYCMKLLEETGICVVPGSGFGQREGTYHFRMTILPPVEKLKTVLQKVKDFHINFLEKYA
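GPT2 10ng/uL, a-KG 250uM, L-Ala 2mM, HEPES pH7.5 + 0.0001% Tween; 30 min RT. Then Amplex mix (PO/HRP/ThPP), 30 min RT dark, fluorescence. AOA 50uM used as positive control.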
HEK293 tox: Cytotoxic Profiling in HEK 293 Cell Line of Diverse Libraries Using Quantitative High-Throughput Screening; HEK 293 viability, ATP luminescence (CellTiter-Glo), 48-72 h; Potency, µM (titrated, usually from 115 µM), inactives show at the highest dose activity change, negative = cytotoxicity, most hits filed as inhibitors; 94,000 tested, 6.6% active; further: nearly all actives have a fitted effect of over 60% in size
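ATP-coupled CellTiter-Glo luminescence served as viability read-out, recorded 10 min after reagent addition at room temperature. HEK 293 cells, 250 cells/well, had been incubated with pintool-transferred compound for 48 or 72 hr at 37 degree Celsius.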
* marks the source's active call; other numbers are inactive results; i = inactive; ? = inconclusive; / = not tested or not shown; [ ] = another dose, or the depositor's remark. An excerpt weighted towards active compounds, which were near 10% of everything screened. Unless noted, the call rests on the fitted dose curve; in most records, active means well fitted curve in the direction sought with a large enough effect; inconclusive means small, poorly fitted or top-dose-only effect, or another doubt; inactive means no such curve, though single readings can be large; an effect the other way counts as inactive or inconclusive. On the % scale 0 is the no-effect control and ±100 the full control effect; potency means the concentration at half of the fitted maximal effect.

SMILES | NIH3T3 tox | FLuc inh | NPR1 antag | GPT2 inhibitor | HEK293 tox
C=CCNC(=O)c1cn2c(n1)CN([S+](=O)([O-])c1cccc(C(F)(F)F)c1)CC2 | -5% | / | / | -4% | i
NC(=O)[C@@H]1C[C@H](Oc2cccnc2)CN1S(=O)(=O)c1cccc(F)c1 | -10% | i | 0% | -30% | -2%
COc1ccc(-c2cc(N3CCCN(C(=O)c4ccc(OC)cc4OC)CC3)n[nH]2)cc1 | ? | i | ? | ? | 40µM*
Fc1ccc(OC2CN(Cc3ccccc3)C2)c(F)c1 | -6%[138 µM] | / | / | 1%[88.5 µM] | -7%[172 µM]
CN(Cc1cccc(C(F)(F)F)c1)C(=O)Nc1ccc(Cl)cc1 | 20µM* | i | -7% | 1% | 40µM*
CN1CCC(N2C[C@@H]3C[C@H]2C(=O)N(Cc2ccc(OC(F)(F)F)cc2)c2ccccc2O3)CC1 | 40µM* | i | -3% | -12% | ?
COc1ccc(CN2Cc3[nH]nc(-c4ccnn4C)c3CC2=O)cc1 | ? | i | -17%[70.6 µM] | -2%[88.5 µM] | 112µM*
Cc1nn(Cc2ccccc2)c(C)c1[C@@H]1C=C[C@@H](NC(=O)c2cccs2)C1 | ? | i | -6%[70.6 µM] | 3%[88.5 µM] | ?
O=C1Nc2ccc(-c3cccc(C(F)(F)F)c3)cc2C(=O)N2CCN(C(=O)C3CCCC3)C[C@@H]12 | ? | i | -3% | -14% | 40µM*
COc1ccc(C(=O)Nc2ccc3c(N4CCCCC4)ncnc3c2)cc1 | ? | 25µM* | 1% | i | 40µM*
CC1=NS(=O)(=O)N(C)C=C1C(=O)OCc1nc(-c2ccccc2)no1 | -24% | i | -9% | i | ?
COCCNC(=O)c1ccc2c(c1)OCCN(c1cccc(OC(F)(F)F)c1)C2 | ? | i | -26%[70.6 µM] | -5%[88.5 µM] | ?
O=C(NC1CN(c2ccnc3ccnn23)C1)c1ccc(F)cc1 | -26%[138 µM] | / | / | -18%[88.5 µM] | ?
COc1cccc(-c2ccc(CN3CCCC(NC(=O)c4ccncc4)C3)cc2)c1 (stereo not drawn) | ? | / | / | 3% | 22µM*
COCCNC(=O)c1nc2c(o1)CCN(Cc1ccc(F)c(Cl)c1)CC2 | ? | i | ? | 0%[88.5 µM] | ?
Cc1ncccc1-c1nc2cc(C(=O)NCc3cccs3)ccc2o1 | -39% | / | / | i | -4%
COc1cc(Cl)c(C)cc1NC(=O)c1cc2n(n1)CC(c1ccc(Cl)cc1)OC2 (stereo not drawn) | ? | i | -2% | i | ?
O=C(NCCOc1ccccc1)c1nc2c(o1)CCN(Cc1ccsc1)CC2 | ? | i | -11%[70.6 µM] | i | ?
CC(C)CCNC(=O)N1CCC(OC2CCN(Cc3ccccc3)CC2)CC1 | -16% | i | -15% | 2% | -5%
O=C1CO[C@H]2CCN(Cc3ccc4c(c3)CCO4)CC[C@@H]2N1Cc1ccccc1 | 100µM* | i | -21%[70.6 µM] | i | ?
COc1ncc(-c2nc(-c3c(C)noc3C)cc3c2cc(C)n3CCN(C)C)cn1 | ? | i | -3%[70.6 µM] | -8%[88.5 µM] | ?
CCCNC(=O)c1cccc2c1CCN2S(=O)(=O)c1ccc(OC)cc1 | -22% | i | ? | ? | ?
CCOc1cc(=O)n2c(c1C(=O)Nc1ccc(C(C)C)cc1)CCCC2 | 4% | i | 2% | -4% | -5%
O=C(C1CCCC1)N1CC2(CCCN2Cc2cccnc2)Cc2ccccc21 (stereo not drawn) | -22% | / | / | -10% | ?
COc1ccc(C)cc1NC(=O)N1CCC(OC2CCN(Cc3ccccc3)CC2)CC1 | -25% | i | -19% | i | -8%
SMILES | NIH3T3 tox | FLuc inh | NPR1 antag | GPT2 inhibitor | HEK293 tox
O=C(NCc1ccc(F)cc1)N1CC(Oc2ccc(-c3noc(-c4ccccc4)n3)cc2)C1 | ? | ? | 14µM* | -17% | ?
COc1ccc(C(=O)NC2CCN(C(=O)c3ccc(-c4cccs4)cc3)CC2)cc1 | ? | / | / | -7% | ?
O=C(Cc1ccccc1Cl)N1CCN(C(=O)c2nnn3c2COC(c2ccc(F)cc2)C3)CC1 (stereo not drawn) | -23% | i | -2% | i | -7%
CC1(CNCc2ccccc2)COc2ccc(C(=O)Nc3cccc(Cl)c3)cc2N1 (stereo not drawn) | ? | i | -17%[70.6 µM] | 1%[88.5 µM] | ?
CCn1c(C(=O)OC)c(NC(=O)C2CCOC2)c2cc(NC(C)Cc3ccccc3OC)cnc21 (stereo not drawn) | i | i | -5% | i | 4%
O=C(NCc1ccc(F)c(F)c1)c1ccc2nnc(C3CCCC3)n2c1 | ? | / | / | i | -28%
Cc1ccc(Nc2ccnc(N3CCN(C(=O)c4ccccc4C)CC3)n2)cc1 | 35µM* | / | / | -3% | 40µM*
O=[S+]1([O-])NCC2(CCCN(Cc3ccc(C(F)(F)F)cc3)C2)Nc2ccccc21 (stereo not drawn) | ? | i | -17% | ? | 32µM*
COC1C(=O)N(c2cccc(F)c2)C12CCN(S(=O)(=O)c1c(C)nn(C)c1C)CC2 (stereo not drawn) | -21% | i | -3% | 3% | ?
O=C(c1ccc(C(F)(F)F)cc1)N1CCC2(CC1)CCN(Cc1cccs1)c1ccccc1O2 | 13µM* | i | -11% | i | 25µM*
Cc1[nH]cnc1CN1CCCC(C(=O)Nc2ccc(-c3cccc(F)c3)cc2)C1 (stereo not drawn) | ? | i | 6% | i | 25µM*
Cc1ccc(-c2noc(-c3nnn4c3COC(c3ccc(C)cc3C)C4)n2)cc1 (stereo not drawn) | i | i | 4% | 5% | -1%
O=C(c1ccc(Cl)cc1)N1CCOC(CN(C(=O)c2ccc(F)cc2)C2CCCC2)C1 (stereo not drawn) | ? | i | -17% | i | 45µM*
CC1=Nc2cc(C(=O)NCCCN(C)C)ccc2Sc2ccc(Cl)cc21 | 22µM* | i | -12% | i | 25µM*
Cc1cc(C)c2[nH]c(C(=O)N3CCCC3c3nc4ccccc4[nH]3)c(C)c2c1 (stereo not drawn) | ? | i | -1% | -4% | ?
CNC(=O)NC[C@H]1CCN(Cc2ccc(OC)c(OC)c2Cl)C[C@H]1N(C)C | -17% | i | 3% | -3% | -27%
CCOc1ccccc1C1NC(=O)N(CC(=O)Nc2cccc(Cl)c2)C2=C1C(=O)OC2 (stereo not drawn) | ? | i | -22% | -6% | 35µM*
COC(=O)[C@@H]1Cc2ncn(Cc3ccc(OC)cc3)c2CN1S(=O)(=O)c1ccc(OC)cc1 | ? | i | 2% | -12% | -5%
CC(C)Oc1ccc(CN2CCC(CO)(CN3CCCC3)CC2)cc1Cl | 32µM* | i | -3% | i | 25µM*
